# Measurements: the supplement of paper PMC3545927
# This is one part of the list. No count for the full screen is at hand.
# B1: HC1576 (peptide)
# chain: CANIIMFAPTAGNASASA
# B2: HC1627 (peptide)
# chain: CAARGGRAAIAGNASASA
# B3: FS-2194 (peptide)
# chain: CARVCRSDNTAGNASASA
# B4: FS-2263 (peptide)
# chain: CARKGRVVIDAGNASASA
# B5: HC1457 (peptide)
# chain: CAMALYDVVTAGNASASA
# B6: FS-2098 (peptide)
# chain: CARVGRSLPTAGNASASA
# B7: HC572 (peptide)
# chain: CALVGLMALTAGNASASA
# B8: FS-2838 (peptide)
# chain: CARVGRSSKQAGNASASA
# B9: HC1993 (peptide)
# chain: CARVCCSMSYAGNASASA
# B10: FS-2470 (peptide)
# chain: CARVGRQVVTAGNASASA
# B11: FS-2620 (peptide)
# chain: CARVPRDPSTAGNASASA
# B12: FS-3117 (peptide)
# chain: CARVGRSVTDAGNASASA
# B13: FS-2341 (peptide)
# chain: CARKGRSEDIAGNASASA
# B14: FS-2195 (peptide)
# chain: CARVGRGVSIAGNASASA
# B15: HC2231 (peptide)
# chain: CAEVVTSTDVAGNASASA
# B16: HC1260 (peptide)
# chain: CAASSSASQLAGNASASA
# B17: HC2027 (peptide)
# chain: CAVVFCSMSYAGNASASA
# B18: FS-1803 (peptide)
# chain: CARVSKDVEDAGNASASA
# B19: FS-1800 (peptide)
# chain: CARVCRDLMDAGNASASA
# B20: FS-2308 (peptide)
# chain: CARSLRDLMEAGNASASA
# B21: HC2031 (peptide)
# chain: CAVVDCSMSYAGNASASA
# B22: HC1049 (peptide)
# chain: CAGLSTLPGNAGNASASA
# B23: FS-2364 (peptide)
# chain: CARQRRCLPQAGNASASA
# B24: FS-2224 (peptide)
# chain: CARQARAVPQAGNASASA
# B25: FS-2172 (peptide)
# chain: CARQRKESETAGNASASA
# B26: FS-2582 (peptide)
# chain: CARQARHYHQAGNASASA
# B27: FS-2466 (peptide)
# chain: CARTMKSVNAAGNASASA
# B28: FS-1915 (peptide)
# chain: CARQARFSSQAGNASASA
# B29: FS-2367 (peptide)
# chain: CARQRRTVGQAGNASASA
# B30: FS-2363 (peptide)
# chain: CARQRKSVNAAGNASASA
# B31: FS-3043 (peptide)
# chain: CARQRRQVWKAGNASASA
# B32: HC340 (peptide)
# chain: CAIAYFSMVGAGNASASA
# B33: HC1333 (peptide)
# chain: CAAELATRSFAGNASASA
# B34: HC1327 (peptide)
# chain: CAVVLTESTLAGNASASA
# B35: HC1301 (peptide)
# chain: CAFAQALPVWAGNASASA
# B36: HC672 (peptide)
# chain: CAWRLLAPITAGNASASA
# B37: FS-2824 (peptide)
# chain: CARTKRAQSPAGNASASA
# B38: HC802 (peptide)
# chain: CARTITTGSPAGNASASA
# B39: FS-2527 (peptide)
# chain: CARTKRTPGPAGNASASA
# B40: HC1636 (peptide)
# chain: CARTKLKLTPAGNASASA
# B41: FS-2830 (peptide)
# chain: CARTKRTRRPAGNASASA
# B42: FS-1870 (peptide)
# chain: CARTKRQIPHAGNASASA
# B43: FS-1795 (peptide)
# chain: CARSVRLGGPAGNASASA
# Biological target: furin, P09958
# Sequence (P09958 whole entry): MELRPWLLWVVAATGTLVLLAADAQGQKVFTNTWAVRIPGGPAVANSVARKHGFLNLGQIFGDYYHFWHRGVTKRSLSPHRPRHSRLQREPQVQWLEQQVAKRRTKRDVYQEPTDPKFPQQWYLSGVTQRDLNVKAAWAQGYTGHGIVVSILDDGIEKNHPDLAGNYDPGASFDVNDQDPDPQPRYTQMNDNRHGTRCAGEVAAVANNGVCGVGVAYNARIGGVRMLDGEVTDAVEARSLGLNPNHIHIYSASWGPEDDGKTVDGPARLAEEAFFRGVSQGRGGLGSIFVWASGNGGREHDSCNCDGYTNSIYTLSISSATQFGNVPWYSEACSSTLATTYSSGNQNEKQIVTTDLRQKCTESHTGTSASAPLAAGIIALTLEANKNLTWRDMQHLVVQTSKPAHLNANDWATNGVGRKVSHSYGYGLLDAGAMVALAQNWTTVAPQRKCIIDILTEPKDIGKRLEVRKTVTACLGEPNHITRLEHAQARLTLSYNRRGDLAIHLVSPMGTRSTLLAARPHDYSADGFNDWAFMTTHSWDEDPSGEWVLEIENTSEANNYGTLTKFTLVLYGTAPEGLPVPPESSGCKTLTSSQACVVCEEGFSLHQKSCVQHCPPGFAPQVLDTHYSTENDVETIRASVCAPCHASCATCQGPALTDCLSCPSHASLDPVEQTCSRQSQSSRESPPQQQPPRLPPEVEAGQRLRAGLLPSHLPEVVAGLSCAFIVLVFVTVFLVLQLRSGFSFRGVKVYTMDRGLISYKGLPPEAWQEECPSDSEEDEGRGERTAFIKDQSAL
# Assay: furin cleavage Z-score vs untreated control; higher = more cleavage, active = 3.5 or more, inactive = 1 or less, 8 variable residues between constant flanks
# In short: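 The cleavage Z-score was derived for purified furin acting on 8-mer peptides held on magnetic beads and fused to a cDNA oligonucleotide. Digests lasted 7.5, 15 or 30 min at 1:10 enzyme:substrate in 50 mM HEPES pH 7.5 with CaCl2 and NaCl. Sequencing counts of released DNA, log-transformed against furin-free reactions, were lowess-adjusted and scaled by median absolute deviation.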
Sequence,furin cleavage Z-score (7.5 min),furin cleavage Z-score (15 min),furin cleavage Z-score (30 min)
B1,-0.25 (inactive),-0.574 (inactive),-0.569 (inactive)
B2,0.309 (inactive),-1.06 (inactive),0.234 (inactive)
B3,2.3,1.13,4.01 (active)
B4,-1.41 (inactive),-0.368 (inactive),0.767 (inactive)
B5,-0.109 (inactive),-0.594 (inactive),1.06
B6,8.92 (active),10.2 (active),8.81 (active)
B7,-0.292 (inactive),-0.497 (inactive),-0.985 (inactive)
B8,0.0354 (inactive),0.533 (inactive),2.07
B9,-1.56 (inactive),0.796 (inactive),0.275 (inactive)
B10,1.41,4.05 (active),2.16
B11,0.232 (inactive),0.063 (inactive),1.18
B12,9.08 (active),9.86 (active),8.63 (active)
B13,0.928 (inactive),1.18,-0.197 (inactive)
B14,-0.488 (inactive),-0.0472 (inactive),2.09
B15,-0.548 (inactive),0.743 (inactive),-0.721 (inactive)
B16,1.48,0.251 (inactive),0.48 (inactive)
B17,1.89,0.607 (inactive),-0.194 (inactive)
B18,0.222 (inactive),-0.204 (inactive),-0.557 (inactive)
B19,4.33 (active),7.74 (active),7.6 (active)
B20,0.906 (inactive),1.52,1.89
B21,-1.66 (inactive),-0.65 (inactive),-0.452 (inactive)
B22,0.578 (inactive),-0.00394 (inactive),0.293 (inactive)

Sequence,furin cleavage Z-score (7.5 min),furin cleavage Z-score (15 min),furin cleavage Z-score (30 min)
B23,-0.0379 (inactive),0.942 (inactive),2.63
B24,3.01,5.06 (active),5.46 (active)
B25,-0.961 (inactive),-0.283 (inactive),-0.371 (inactive)
B26,0.232 (inactive),1.85,2.09
B27,1.07,2.56,0.0466 (inactive)
B28,-1.25 (inactive),-0.103 (inactive),0.0874 (inactive)
B29,6.93 (active),8.06 (active),7.82 (active)
B30,1.57,3.81 (active),4.35 (active)
B31,2.63,5.18 (active),6.07 (active)
B32,-0.888 (inactive),-0.599 (inactive),0.982 (inactive)
B33,2.09,0.0816 (inactive),1.22
B34,0.79 (inactive),0.145 (inactive),0.957 (inactive)
B35,-1.52 (inactive),0.477 (inactive),-2.4 (inactive)
B36,-1.21 (inactive),-0.661 (inactive),-0.636 (inactive)
B37,6.65 (active),6.74 (active),5.31 (active)
B38,-0.428 (inactive),-0.048 (inactive),0.343 (inactive)
B39,5.68 (active),6.29 (active),6.29 (active)
B40,-0.273 (inactive),-0.712 (inactive),0.0379 (inactive)
B41,0.799 (inactive),1.15,0.99 (inactive)
B42,7.68 (active),12 (active),8.92 (active)
B43,0.0283 (inactive),0.734 (inactive),-1.33 (inactive)
